An excerpt weighted towards active compounds, which were near 0.87% of everything screened.
RECQ1 inh-1 = RECQ1 (human) helicase inhibition; P46063; RECQ1 DNA unwinding, red fluorescence kinetic read; Potency, µM (top dose mostly 57.3 µM), for the others: top-dose activity, negative = inhibition, actives largely listed as inhibitors; 240,000 compounds, 0.54% hits;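 note: plate controls were vehicle for no effect and no enzyme for full effect; nearly all actives have a fitted effect of over 30% in size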
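50 nM RECQ1T1 preincubated 15 min with compound in Tris pH 8.0 buffer with MgCl2, DTT, Tween-20 and 2.5 ug/ml poly(dI-dC); started with 200 nM TAMRA/BHQ-2 forked duplex and 2 mM ATP. Unwinding read as fluorescence (525/598 nm), two reads 2 h apart.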
APEX1 inh = APE1 (human) endonuclease inhibition. AID 2517. Potency, µM (titrated, usually from 65.8 µM), for inactives: top-dose activity change, negative = inhibition, most hits filed as inhibitors. 350,000 compounds, 0.35% hits. P27695. recombinant APE1, TAMRA/BHQ-2 abasic DNA cleavage fluorescence;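 note: plate controls were vehicle for no effect and reference inhibitor for full effect; nearly all actives have a fitted effect of over 55% in size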
Target sequence (P27695 whole entry, looked up): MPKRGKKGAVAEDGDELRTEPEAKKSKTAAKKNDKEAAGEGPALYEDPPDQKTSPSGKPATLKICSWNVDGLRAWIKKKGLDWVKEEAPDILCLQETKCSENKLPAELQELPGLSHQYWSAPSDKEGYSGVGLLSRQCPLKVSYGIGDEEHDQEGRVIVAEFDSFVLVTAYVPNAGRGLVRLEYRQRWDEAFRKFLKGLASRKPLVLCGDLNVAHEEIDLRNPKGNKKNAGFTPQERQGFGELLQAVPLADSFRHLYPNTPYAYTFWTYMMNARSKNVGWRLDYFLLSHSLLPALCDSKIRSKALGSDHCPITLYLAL
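Substrate: short duplex with […] THF abasic site, 5'-TAMRA and 3'-BHQ-2, 50 nM final. APE1 at 0.75 nM, preincubated 15 min RT with compound. Fluorescence increase from first to third read measured activity.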
BLM inh = blocks DNA unwinding by human BLM helicase | P54132 | recombinant BLM DNA unwinding, fluorescence dequenching | Potency, µM (doses to about 56.1 µM), without a hit: at the top dose activity change, negative = inhibition, usual class: inhibitors | 350,000 compounds, 0.2% hits | AID 2528;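 note: plate controls were vehicle for no effect and no enzyme for full effect; nearly all actives have a fitted effect of over 35% in size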
WRN helicase inh = WRN helicase (human) inhibition | Q14191 | WRN helicase unwinding, fluorescent forked duplex, kinetic | Potency, µM (doses to about 114 µM), for the others: at the highest dose activity change, negative = inhibition, most hits filed as inhibitors | 360,000 compounds, 0.46% hits | AID 651768; note: nearly all actives have a fitted effect of over 55% in size
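Fluorescence dequenching readout, ex 525 nm/em 598 nm, kinetic mode: forked duplex DNA (100 nM final) with adjacent fluorophore and quencher unwound by WRN (20 nM final) with 2 mM ATP. Compound preincubation 15 min, room temperature.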
FEN1 inhibitor = inhibitors of human flap endonuclease 1; P39748; Recombinant FEN1 flap cleavage, fluorescence, 15 min; Potency, µM (doses to about 114 µM), for inactives: at the top dose activity change, negative = inhibition, most hits filed as inhibitors; 390,000 compounds, 0.35% hits; note: nearly all actives have a fitted effect of over 65% in size
Target sequence (P39748 whole entry, looked up): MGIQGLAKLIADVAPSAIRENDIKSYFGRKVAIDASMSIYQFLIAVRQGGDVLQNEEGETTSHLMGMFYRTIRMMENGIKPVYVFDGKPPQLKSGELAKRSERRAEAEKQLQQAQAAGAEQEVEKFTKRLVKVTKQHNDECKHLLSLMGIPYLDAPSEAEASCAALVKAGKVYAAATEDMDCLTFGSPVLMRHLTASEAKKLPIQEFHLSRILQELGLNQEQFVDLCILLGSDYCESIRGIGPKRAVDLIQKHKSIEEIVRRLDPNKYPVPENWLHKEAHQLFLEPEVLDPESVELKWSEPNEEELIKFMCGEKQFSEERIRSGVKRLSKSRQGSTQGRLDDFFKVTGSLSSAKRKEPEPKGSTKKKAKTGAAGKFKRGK
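FEN1 at 10 nM preincubated with compounds 15 min at room temperature, then flap DNA substrate added at 50 nM final. Signal read at 0 and 15 min; concentration-response fitted with four-parameter Hill equation.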
RECQ1 inh conf = confirmation of human RECQ1 helicase inhibitors. Potency, µM (top dose mostly 229 µM), for inactives: top-dose activity change, negative = inhibition, most hits filed as inhibitors. 610 compounds, 28% hits. RECQ1 helicase DNA unwinding, fluorescence. shares compounds with RECQ1 inh-1; note: nearly all actives have a fitted effect of over 45% in size
RECQ1 ADP FP = counter-screen for RECQ1 inhibitors: ADP displacement; 530 compounds, 27% hits; AID 2711; shares compounds with RECQ1 inh-1; Potency, µM (highest dose often 228 µM), inactives show top-dose activity change, negative = inhibition, usual class: inhibitors; ADP fluorescence polarization displacement counterscreen; note: nearly all actives have a fitted effect of over 45% in size
RECQ1 inh-2 = blocks human RECQ1 DNA unwinding; shares compounds with RECQ1 inh-1; recombinant RECQ1 DNA unwinding, red fluorescence; Potency, µM (doses to about 119 µM), for inactives: at the highest dose activity, negative = inhibition, actives largely listed as inhibitors; 1,100 compounds, 15% hits; AID 504841; note: nearly all actives have a fitted effect of over 50% in size
An asterisk follows results filed as active; u = inconclusive; x = not tested or not shown; + = active, no number; [ ] = another dose, or the depositor's remark. Calls come from the whole dose curve; as a rule, active = well fitted curve in the direction sought with a large enough effect; inconclusive = small, poorly fitted or top-dose-only effect, or another doubt; inactive = no such curve, though single readings can be large; an effect the other way counts as inactive or inconclusive. Unless noted, % is set by controls: 0 for no effect and ±100 for the full control effect; potency is the fitted concentration of half-maximal effect.

SMILES	RECQ1 inh-1	APEX1 inh	BLM inh	WRN helicase inh	FEN1 inhibitor	RECQ1 inh-2	others
Cc1ccccc1Cc1c(C)nc2nc(SCC(=O)NC(C)c3ccccc3)nn2c1C (centres undefined)	x	x	-1%	x	18%	x
CC(C)OC(=O)CC(=O)c1sc2nc3c(cc2c1N)CN(C)CC3	13µM*	7%	-23%	u	u	-7%
CC1CCCC(C(=O)O)N1C(=O)CCSSCCC(=O)N1C(C)CCCC1C(=O)O (centres undefined)	-5%	-2%	-3%	4%	5%	x	RECQ1 inh conf=7%;RECQ1 ADP FP=5%
CC(=O)N1CCN(c2nc(-c3ccco3)c3c(c2C#N)CC(C)(C)SC3)CC1	-4%	1%	-8%	-25%	0%	x
CC(C)(C)n1ncc2c(=O)n(Cc3ccc(F)c(C(F)(F)F)c3)cnc21	x	-9%	x	x	-9%	x
Cc1ccc(C(=O)OC(C)C(=O)NC2CCCCC2C)s1 (centres undefined)	x	-1%	x	4%	-2%	x
CCCCCCCCN1[C@@H](CC(=O)O)c2ccc(/C=C/C(=O)O)cc2S1(=O)=O	x	x	x	x	16%	x
CS(=O)(=O)N1CCN(/[N+]([O-])=N/Oc2ccc([N+](=O)[O-])cc2[N+](=O)[O-])CC1	x	x	x	x	4%	x
O=C(Cc1nnc(NC(=O)c2ccccc2)s1)N/N=C/c1ccc(O)cc1	x	-34%	-18%	-6%	-10%	x
c1ccc2c(Nc3ccc4c(c3)OCCO4)c3c(nc2c1)CCC3	u	-1%	4%	-5%	-18%	-12%
Cc1ccc(S(=O)(=O)N2CCCCC2)cc1NC(=O)Cn1ccc(C(F)(F)F)n1	40µM*	-5%	-6%	-3%	5%	-5%
O=C(Nc1ccc(F)cc1F)c1ccc2c(c1)CCN2S(=O)(=O)c1ccc(Cl)cc1	x	x	-6%	x	-7%	x
O=C(COC(=O)Cc1ccccc1F)Nc1cccc(S(=O)(=O)NC2=NCCCCC2)c1	1µM*	2%	-2%	2%	2%	-4%	RECQ1 inh conf=13%[114 µM];RECQ1 ADP FP=9%[91.9 µM]
COc1cccc(C(=O)N2CC(=O)Nc3ccc(C)cc3C2c2ccc(F)cc2)c1OC (centres undefined)	x	x	-7%	x	-7%	x
Cc1cc(O)ccc1N=Cc1c(C(F)(F)F)[nH][nH]c1=O	8.9µM*	17%	-10%	-12%	u	-7%	RECQ1 inh conf=0%[114 µM];RECQ1 ADP FP=6.3µM*
Cc1ccc(NS(=O)(=O)c2ccc(NC(=O)c3cccc(NC(=O)C(C)C)c3)cc2)cc1	u	-3%	-11%	-6%	-20%	-17%
CCn1ccc2cc(S(=O)(=O)N3CCCN(C(=O)Nc4ccccc4F)CC3)ccc21	x	x	2%	x	-14%	x
COc1ccc(S(=O)(=O)NCCS(=O)(=O)N2CCN(c3ccccc3)CC2)cc1C	x	x	-8%	x	-2%	x
Cc1cc(/C=N/O)c(C)n1-c1ccccc1	-3%	-1%	0%	-1%	9%	x
Nc1cc(=O)[nH]c(SCC(=O)N2N=C(c3ccc(Cl)cc3)CC2c2ccco2)n1 (centres undefined)	u	2%	-3%	-18%	4%	-49%
Cc1ccc(C)c(CN2C(=O)c3ccccc3S(=O)(=O)c3ccc(C(=O)N4CCCCC4)cc32)c1	x	x	-9%	x	-21%	x
COc1ccc(S(=O)(=O)N2CN(Cc3ccco3)c3nc4ccccc4nc32)cc1	35µM*	2%	-13%	56µM*	-4%	u
CCOC(=O)c1c2c3c(cccc3[nH]c1=O)C(=O)c1ccccc1-2	-6%	-1%	1%	-14%	-15%	x
CC(C)(Oc1ccc(Cl)cc1)C(=O)Nc1nc2ccc(S(C)(=O)=O)cc2s1	x	x	-9%	x	-1%	x
O=C(NCCc1ccc(Cl)cc1)C1CCN(Cc2cc3ccccc3n2Cc2ccccc2)CC1	x	x	-6%	x	1%	x
SMILES	RECQ1 inh-1	APEX1 inh	BLM inh	WRN helicase inh	FEN1 inhibitor	RECQ1 inh-2	others
COc1cccc2sc3ccc(NCCC4CCCN4C)cc3c(=O)c12 (centres undefined)	x	-28%	3%	-17%	u	x
O=C(CN1CCN(c2ccc(O)cc2)CC1)Nc1cc(S(=O)(=O)N2CCCC2)ccc1Cl	13µM*	-10%	-15%	6%[11.6 µM]	-1%	-11%	RECQ1 inh conf=6%[114 µM];RECQ1 ADP FP=-4%[91.9 µM]
Cc1cccc(/C=C/C(=O)c2cc(Br)ccc(=O)c2O)c1	u	-12%	-17%	u	u	u
CC(C)=C(C#N)c1nc2ccccc2s1	10µM*	-4%	-2%	-2%	7%	-10%
CN1CC(O)C2=CC(=O)C(=O)C=C21 (centres undefined)	2.8µM*	0.4µM*	x	x	x	x	RECQ1 inh conf=+;RECQ1 ADP FP=10µM*
CC(=O)Nc1cc(-c2ccccc2N(C)C)cn2c(-c3cccc(C(F)(F)F)c3)cnc12	x	x	x	-11%	x	x
O=C1Nc2ccccc2SC(c2ccccc2)C1O (centres undefined)	32µM*	u	-8%	u	u	u
COc1ccc(S(=O)(=O)NCCCCCC(=O)O)cc1C(=O)O	-9%	9%	-4%	8%	21%	x	RECQ1 inh conf=10%;RECQ1 ADP FP=-7%
CCCNC(=O)Cn1nc(-c2ccc(C)c(C)c2)c2cnc3ccc(OC)cc3c21	x	x	-4%	x	1%	x
CCC(C)CCCCC(=O)NC(CCN)C(=O)NC(C(=O)NC(CCN)C(=O)NC1CCNC(=O)C(C(C)O)NC(=O)C(CCN)NC(=O)C(CCN)NC(=O)C(CC(C)C)NC(=O)C(Cc2ccccc2)NC(=O)C(CCN)NC1=O)C(C)O (centres undefined)	5µM*	x	7.9µM*	x	x	x	RECQ1 inh conf=2.8µM*;RECQ1 ADP FP=u
CC(Sc1nc2sc3c(c2c(=O)n1-c1ccccc1)CCCC3)C(=O)O (centres undefined)	-7%	13%	-3%	0%	-3%	x
CCn1c(=O)[nH]c2ccccc21	-5%	-9%	2%	x	x	x
CCCCOc1ccc(C(=O)N(Cc2ccc(N(C)C)cc2)Cc2ccco2)cc1	x	x	-9%	x	-19%	x
O=C(COC(=O)CCC(NC(=O)OCc1ccccc1)C(=O)OCC(=O)Nc1ccccc1)Nc1ccccc1 (centres undefined)	u	8%	-6%	u	-14%	-20%
COC1=C(Nc2ccc(C)cc2)C(=O)c2ccccc2C1=O	u	u	-7%	-28%	-18%	-14%
O=C(CSc1ccc(Cl)cc1)Nc1ccc(-c2nc3ccccc3[nH]2)cc1	28µM*	-6%	-11%	-27%	-16%	-28%
COc1c(C(CC(C)C)OC(C)=O)ccc2c1C(=O)OCc1cc(C)cc(O)c1O2 (centres undefined)	u	-6%	-20%	0%	u	-13%

High-throughput results (PubChem)
